Assay results from the supplement of paper PMC11732987, “Enantioselective OTUD7B fragment discovery through chemoproteomics screening and high-throughput optimisation” (Communications Chemistry, 2025).

Experiments:
Assay in all cases: log2 ratio of Biotin-Ahx-Ub-VS probe labelling (fragment/DMSO); higher = less target engagement (more negative = stronger competition), active = hit call of the paper (q ≤ 0.05, log2 ratio ≤ -1)
Conditions in all cases: compound concentration: 200 uM; treatment time: 3 h
ALG13 = molecular target: T1, ALG13 (UniProt Q9NP73)
T1 sequence (whole entry): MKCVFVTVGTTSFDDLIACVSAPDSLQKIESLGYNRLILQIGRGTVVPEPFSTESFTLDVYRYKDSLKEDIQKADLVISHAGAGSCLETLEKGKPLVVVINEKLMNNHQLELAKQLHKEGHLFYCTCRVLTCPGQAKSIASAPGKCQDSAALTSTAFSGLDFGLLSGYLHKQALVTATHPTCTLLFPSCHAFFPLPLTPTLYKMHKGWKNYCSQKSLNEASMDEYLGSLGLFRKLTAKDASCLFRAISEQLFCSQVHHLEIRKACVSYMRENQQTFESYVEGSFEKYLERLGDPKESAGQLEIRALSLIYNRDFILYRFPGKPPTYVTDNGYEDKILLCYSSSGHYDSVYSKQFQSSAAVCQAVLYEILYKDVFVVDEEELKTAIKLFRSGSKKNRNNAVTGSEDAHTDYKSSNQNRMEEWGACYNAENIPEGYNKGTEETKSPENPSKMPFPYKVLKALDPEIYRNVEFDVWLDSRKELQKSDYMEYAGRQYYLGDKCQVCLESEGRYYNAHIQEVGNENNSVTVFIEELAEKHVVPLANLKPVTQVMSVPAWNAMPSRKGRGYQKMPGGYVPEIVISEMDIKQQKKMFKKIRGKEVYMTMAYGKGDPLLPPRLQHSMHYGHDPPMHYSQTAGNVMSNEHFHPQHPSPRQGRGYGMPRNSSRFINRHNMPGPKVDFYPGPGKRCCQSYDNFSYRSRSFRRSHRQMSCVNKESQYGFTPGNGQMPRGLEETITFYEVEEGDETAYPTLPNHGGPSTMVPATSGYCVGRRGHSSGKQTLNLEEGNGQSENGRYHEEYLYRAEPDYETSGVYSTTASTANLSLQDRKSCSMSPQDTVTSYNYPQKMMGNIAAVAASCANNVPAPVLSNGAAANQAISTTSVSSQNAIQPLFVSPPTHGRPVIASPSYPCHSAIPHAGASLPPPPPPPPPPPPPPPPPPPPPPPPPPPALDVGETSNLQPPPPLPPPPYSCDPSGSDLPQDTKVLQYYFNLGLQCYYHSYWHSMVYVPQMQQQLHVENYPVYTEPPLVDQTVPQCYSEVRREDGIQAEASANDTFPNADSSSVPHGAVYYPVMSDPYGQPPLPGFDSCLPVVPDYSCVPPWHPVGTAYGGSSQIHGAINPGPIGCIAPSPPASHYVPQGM
How it was run: (§1)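 Labelling with Biotin-Ahx-Ub-VS (0.5 µM final, 1 h) followed a 3 h triplicate treatment of HEK293T lysate (495 µg per sample, Tris/CHAPS/IGEPAL buffer with protease inhibitors) with fragment at 200 µM or vehicle. Labelled DUBs were NeutrAvidin-enriched, digested with LysC and trypsin, and run by diaPASEF LC-MS/MS. The values, average log2 fragment/vehicle ratios by unpaired t-test, come from global-median-normalised Spectronaut label-free quantities. Proteins with ≥2 unique peptides were used.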

ATXN3 = ATXN3 (UniProt P54252)
How it was run: as §1

BAP1 = molecular target: T2, BAP1 (UniProt Q92560)
T2 sequence (whole entry): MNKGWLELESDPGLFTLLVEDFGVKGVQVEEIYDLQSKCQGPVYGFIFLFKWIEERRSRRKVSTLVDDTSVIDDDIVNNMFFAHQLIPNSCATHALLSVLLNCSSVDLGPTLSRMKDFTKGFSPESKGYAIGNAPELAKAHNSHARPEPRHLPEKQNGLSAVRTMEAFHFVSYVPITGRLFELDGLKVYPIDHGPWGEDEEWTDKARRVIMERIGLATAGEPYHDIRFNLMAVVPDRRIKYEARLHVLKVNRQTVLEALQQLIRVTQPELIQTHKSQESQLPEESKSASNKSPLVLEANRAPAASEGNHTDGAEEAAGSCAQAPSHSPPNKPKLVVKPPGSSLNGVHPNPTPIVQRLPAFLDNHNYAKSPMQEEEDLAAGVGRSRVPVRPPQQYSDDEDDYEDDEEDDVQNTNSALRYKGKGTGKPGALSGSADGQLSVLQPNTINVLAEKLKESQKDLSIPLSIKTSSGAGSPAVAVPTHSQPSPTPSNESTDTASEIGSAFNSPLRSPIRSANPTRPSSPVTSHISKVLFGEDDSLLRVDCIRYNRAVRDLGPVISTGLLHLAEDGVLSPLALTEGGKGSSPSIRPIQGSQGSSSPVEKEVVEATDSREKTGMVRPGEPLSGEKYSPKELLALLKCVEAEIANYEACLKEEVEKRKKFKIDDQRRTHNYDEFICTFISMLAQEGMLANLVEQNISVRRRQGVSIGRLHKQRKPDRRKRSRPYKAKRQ
How it was run: as §1

EIF3F = EIF3F (UniProt O00303)
How it was run: as §1

EIF3H = EIF3H (UniProt O15372)
How it was run: as §1

FAM105A = molecular target: T3, FAM105A (UniProt Q9NUU6)
T3 sequence (whole entry): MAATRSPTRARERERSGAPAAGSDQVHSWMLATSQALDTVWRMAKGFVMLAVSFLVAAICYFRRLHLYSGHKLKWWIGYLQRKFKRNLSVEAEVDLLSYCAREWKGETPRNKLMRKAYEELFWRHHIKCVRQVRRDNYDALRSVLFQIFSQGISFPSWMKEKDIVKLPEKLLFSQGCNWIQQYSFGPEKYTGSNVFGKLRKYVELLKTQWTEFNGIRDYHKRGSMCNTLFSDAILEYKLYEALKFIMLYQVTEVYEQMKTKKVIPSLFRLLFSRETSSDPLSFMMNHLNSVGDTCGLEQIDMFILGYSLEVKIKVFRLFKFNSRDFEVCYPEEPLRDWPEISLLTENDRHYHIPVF
How it was run: as §1

OTUB1 = OTUB1 (UniProt Q96FW1)
How it was run: as §1

OTUD4 = molecular target: T4, OTUD4 (UniProt Q01804)
T4 sequence (whole entry): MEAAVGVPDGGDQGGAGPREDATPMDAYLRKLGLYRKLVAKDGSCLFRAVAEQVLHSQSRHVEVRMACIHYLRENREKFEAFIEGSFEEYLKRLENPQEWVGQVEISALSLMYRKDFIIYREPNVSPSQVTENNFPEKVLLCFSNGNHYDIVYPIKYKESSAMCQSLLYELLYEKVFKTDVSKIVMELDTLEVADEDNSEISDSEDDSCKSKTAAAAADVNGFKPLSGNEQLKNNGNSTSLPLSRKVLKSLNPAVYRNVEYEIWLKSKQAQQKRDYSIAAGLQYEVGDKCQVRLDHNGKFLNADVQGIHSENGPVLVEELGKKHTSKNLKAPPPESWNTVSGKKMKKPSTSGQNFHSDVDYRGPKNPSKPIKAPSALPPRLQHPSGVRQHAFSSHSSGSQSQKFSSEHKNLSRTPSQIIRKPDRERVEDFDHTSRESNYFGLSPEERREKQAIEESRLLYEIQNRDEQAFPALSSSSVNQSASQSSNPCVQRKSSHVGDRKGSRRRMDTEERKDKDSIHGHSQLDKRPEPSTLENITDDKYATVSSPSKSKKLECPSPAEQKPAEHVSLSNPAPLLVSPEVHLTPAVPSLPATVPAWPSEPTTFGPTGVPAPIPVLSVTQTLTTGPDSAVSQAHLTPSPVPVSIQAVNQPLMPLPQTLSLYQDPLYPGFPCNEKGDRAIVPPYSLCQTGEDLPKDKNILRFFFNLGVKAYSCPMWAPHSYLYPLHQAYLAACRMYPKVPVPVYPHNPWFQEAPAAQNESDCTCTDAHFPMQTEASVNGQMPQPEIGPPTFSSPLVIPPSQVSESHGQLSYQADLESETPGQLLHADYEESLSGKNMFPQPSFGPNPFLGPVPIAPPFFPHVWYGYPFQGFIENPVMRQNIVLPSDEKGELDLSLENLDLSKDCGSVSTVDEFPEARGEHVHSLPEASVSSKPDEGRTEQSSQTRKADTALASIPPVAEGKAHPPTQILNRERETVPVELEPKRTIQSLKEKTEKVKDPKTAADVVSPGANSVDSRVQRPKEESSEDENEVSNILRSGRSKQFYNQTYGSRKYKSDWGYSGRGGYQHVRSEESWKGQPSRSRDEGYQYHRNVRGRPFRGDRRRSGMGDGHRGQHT
How it was run: as §1

OTUD5 = molecular target: T5, OTUD5 (UniProt Q96G74)
T5 sequence (whole entry): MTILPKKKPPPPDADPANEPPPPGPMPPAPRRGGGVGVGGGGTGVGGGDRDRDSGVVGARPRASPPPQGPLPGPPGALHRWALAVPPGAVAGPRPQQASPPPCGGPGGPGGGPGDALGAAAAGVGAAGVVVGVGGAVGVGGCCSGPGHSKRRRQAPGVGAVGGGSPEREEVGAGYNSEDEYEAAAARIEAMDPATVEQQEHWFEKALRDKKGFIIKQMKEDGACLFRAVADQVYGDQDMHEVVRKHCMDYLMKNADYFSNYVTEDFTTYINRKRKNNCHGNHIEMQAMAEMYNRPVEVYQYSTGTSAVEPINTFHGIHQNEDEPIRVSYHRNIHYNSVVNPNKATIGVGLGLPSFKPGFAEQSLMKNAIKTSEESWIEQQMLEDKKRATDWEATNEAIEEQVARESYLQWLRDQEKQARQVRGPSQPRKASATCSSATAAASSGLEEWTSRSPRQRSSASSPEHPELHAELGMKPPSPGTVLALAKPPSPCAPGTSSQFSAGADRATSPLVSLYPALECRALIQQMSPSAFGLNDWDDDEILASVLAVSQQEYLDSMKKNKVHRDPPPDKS
How it was run: as §1

Measured: log2 ratio of Biotin-Ahx-Ub-VS probe labelling

Sequence of OTUB1 (Q96FW1 whole entry): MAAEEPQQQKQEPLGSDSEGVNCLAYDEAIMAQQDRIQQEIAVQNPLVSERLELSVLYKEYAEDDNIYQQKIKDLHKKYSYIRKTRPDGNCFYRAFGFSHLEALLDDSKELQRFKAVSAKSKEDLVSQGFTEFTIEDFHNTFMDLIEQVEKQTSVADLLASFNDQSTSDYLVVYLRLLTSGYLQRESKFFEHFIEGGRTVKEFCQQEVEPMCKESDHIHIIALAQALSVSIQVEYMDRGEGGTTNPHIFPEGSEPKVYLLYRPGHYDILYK
Sequence of ATXN3 (P54252 whole entry): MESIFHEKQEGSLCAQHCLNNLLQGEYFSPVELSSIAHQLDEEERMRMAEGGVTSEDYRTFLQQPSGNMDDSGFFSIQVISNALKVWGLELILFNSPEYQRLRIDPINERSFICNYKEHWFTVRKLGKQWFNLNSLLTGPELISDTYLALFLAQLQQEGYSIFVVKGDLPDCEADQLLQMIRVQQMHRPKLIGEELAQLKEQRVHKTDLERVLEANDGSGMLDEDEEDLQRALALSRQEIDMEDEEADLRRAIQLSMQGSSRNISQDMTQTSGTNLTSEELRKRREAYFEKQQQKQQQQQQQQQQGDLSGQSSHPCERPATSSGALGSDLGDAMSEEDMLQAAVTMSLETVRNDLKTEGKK
Sequence of EIF3F (O00303 whole entry): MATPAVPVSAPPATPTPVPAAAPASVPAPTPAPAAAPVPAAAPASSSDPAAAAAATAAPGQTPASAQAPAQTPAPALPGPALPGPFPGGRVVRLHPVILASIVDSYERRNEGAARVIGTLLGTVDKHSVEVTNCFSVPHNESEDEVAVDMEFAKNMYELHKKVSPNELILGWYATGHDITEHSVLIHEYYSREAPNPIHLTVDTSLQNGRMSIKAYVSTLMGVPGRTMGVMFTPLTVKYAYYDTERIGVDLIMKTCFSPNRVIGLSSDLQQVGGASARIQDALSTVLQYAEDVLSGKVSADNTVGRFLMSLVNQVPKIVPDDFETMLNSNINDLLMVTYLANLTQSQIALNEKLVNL
Sequence of EIF3H (O15372 whole entry): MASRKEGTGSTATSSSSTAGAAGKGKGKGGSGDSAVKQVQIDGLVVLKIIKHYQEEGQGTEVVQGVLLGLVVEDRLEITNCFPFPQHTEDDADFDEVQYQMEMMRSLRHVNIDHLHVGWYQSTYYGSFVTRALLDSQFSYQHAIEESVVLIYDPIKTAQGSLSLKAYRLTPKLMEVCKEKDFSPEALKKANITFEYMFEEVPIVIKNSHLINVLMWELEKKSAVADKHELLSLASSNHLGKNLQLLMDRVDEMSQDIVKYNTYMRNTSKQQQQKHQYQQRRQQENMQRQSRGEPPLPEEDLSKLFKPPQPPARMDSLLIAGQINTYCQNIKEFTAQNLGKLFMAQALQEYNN

COc1ccccc1C(C)NC(=O)CCl (centres undefined)
inactive: ALG13 -0.0378 | ATXN3 -0.0967 | EIF3F -0.185 | EIF3H -0.0831 | FAM105A -0.0799 | OTUB1 -0.298 | OTUD4 -0.393 | OTUD5 -0.514
active: BAP1 -2.35
